Among the data in PubChem BioAssay AID504333 (National Center for Advancing Translational Sciences (NCATS), 2011) are Potency values, retold here.

Molecules are shown by their SMILES. Out of some 360,000 compounds screened, about 16,000 (4.4%) were called active. Where a call stands in place of a potency, no number is given. Roughly 9% stayed inconclusive and do not appear here. Calls follow the shape of the dose curve; as a rule, active = well fitted inhibition curve with a large enough effect; inconclusive = small, poorly fitted or top-dose-only effect; inactive = no such curve, though single readings can be large or run the other way. The full list was thinned out, with actives kept by preference.
Potency is read from the fitted curve at half-maximal effect.

Bromodomain adjacent to zinc finger domain protein 2B (Homo sapiens), sequence (Q9UIF8 whole entry, looked up, the tested form may be a part): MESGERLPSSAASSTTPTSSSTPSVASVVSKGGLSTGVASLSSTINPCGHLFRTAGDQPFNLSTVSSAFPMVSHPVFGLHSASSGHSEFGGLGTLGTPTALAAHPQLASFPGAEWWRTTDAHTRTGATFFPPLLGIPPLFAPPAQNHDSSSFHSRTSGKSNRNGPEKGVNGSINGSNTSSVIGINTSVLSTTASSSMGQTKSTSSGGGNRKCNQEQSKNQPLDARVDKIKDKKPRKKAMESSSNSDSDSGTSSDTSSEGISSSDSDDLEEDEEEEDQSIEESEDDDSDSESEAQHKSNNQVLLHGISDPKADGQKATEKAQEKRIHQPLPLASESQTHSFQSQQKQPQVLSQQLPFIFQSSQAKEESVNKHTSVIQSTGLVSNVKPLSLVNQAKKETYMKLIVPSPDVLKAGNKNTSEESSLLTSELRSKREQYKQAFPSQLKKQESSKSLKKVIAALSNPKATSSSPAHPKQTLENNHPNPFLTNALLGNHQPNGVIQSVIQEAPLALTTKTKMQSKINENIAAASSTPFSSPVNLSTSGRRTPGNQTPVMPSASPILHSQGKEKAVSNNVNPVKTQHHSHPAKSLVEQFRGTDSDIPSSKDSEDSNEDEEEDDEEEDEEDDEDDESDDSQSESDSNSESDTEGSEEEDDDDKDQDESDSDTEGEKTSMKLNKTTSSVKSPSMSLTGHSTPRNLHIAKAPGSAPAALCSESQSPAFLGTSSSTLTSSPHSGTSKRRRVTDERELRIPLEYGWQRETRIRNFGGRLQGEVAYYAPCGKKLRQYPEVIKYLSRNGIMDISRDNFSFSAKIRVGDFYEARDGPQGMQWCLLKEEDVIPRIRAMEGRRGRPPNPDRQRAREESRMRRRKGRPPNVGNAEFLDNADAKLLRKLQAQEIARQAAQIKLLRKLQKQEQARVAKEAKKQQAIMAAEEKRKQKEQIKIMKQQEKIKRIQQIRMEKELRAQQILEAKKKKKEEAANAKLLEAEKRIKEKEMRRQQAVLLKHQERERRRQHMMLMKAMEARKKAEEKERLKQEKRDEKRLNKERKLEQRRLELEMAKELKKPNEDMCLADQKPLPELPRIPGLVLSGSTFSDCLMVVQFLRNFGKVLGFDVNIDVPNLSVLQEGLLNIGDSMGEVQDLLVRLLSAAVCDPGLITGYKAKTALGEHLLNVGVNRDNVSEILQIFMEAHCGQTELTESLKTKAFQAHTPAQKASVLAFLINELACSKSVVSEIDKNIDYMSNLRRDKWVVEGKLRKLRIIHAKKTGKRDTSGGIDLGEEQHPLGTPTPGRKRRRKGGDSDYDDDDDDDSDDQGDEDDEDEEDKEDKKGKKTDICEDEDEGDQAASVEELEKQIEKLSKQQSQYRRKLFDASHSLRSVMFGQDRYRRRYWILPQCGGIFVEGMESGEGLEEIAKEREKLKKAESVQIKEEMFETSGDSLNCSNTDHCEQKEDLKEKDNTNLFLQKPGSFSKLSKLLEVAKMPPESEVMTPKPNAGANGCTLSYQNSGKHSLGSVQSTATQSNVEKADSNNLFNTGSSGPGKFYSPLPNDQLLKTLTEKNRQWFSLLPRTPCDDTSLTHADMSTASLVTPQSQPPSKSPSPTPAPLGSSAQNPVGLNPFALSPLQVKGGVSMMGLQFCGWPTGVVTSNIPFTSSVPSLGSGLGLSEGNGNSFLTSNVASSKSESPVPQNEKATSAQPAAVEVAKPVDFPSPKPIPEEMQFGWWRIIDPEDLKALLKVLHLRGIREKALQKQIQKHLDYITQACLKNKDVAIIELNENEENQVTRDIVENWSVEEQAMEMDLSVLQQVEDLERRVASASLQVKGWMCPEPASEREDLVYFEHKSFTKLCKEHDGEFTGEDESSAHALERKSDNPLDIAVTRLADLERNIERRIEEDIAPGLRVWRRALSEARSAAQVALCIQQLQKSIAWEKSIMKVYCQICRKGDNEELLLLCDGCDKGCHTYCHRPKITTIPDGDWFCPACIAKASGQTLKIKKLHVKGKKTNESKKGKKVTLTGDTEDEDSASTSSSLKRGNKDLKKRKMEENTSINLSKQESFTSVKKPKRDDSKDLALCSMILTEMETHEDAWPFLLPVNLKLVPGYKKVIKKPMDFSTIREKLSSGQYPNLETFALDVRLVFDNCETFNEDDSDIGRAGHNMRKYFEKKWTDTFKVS

This assay has as its target Bromodomain adjacent to zinc finger domain protein 2B (Homo sapiens) (UniProt Q9UIF8). The experiment in a line: qHTS Assay for Inhibitors of BAZ2B. Also: nearly all actives have a fitted effect of over 60% in size. To be noted: AlphaScreen BAZ2B-H3K14Ac peptide displacement; series mostly up to 114 µM. In short, it runs like this:
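AlphaScreen displacement of biotin-H3(5-23)K14Ac peptide (50 nM final) from BAZ2B (50 nM final) in PBS pH 7.4, 0.01% Tween-20; complex preformed 30 min RT, then compounds (top 110 uM) 30 min RT, beads 20 min dark.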
On the technique in general: Quantitative high-throughput screening tests each substance at several concentrations.
Regarding `COc1ccc(CCNC(=O)Cc2ccc(C)cc2)cc1OC`, the Potency is 79.4 µM (active). Take `Cc1ccc(NC(=O)NC(C)c2c(-n3cccc3)sc(C)c2C)c(C)c1` (stereo not drawn): the Potency result was “inactive”. Turning to `C#CCOc1ccc(C2CC(=O)Nc3c2c(C)nn3-c2nc(C)cc(C)n2)cc1` (stereo not drawn), the Potency result is “inactive”. As for `COCCNC(=O)c1ccc2c(c1)N(Cc1cccc(Cl)c1)C(=O)c1ccccc1S2(=O)=O`, the Potency result was “inactive”. The same measure for `CSc1nnc(NC(=O)c2nc(S(=O)(=O)Cc3ccc(C)cc3)ncc2Cl)s1`: 56.2 µM (active); for `CC(=O)N1CCN(CC(c2ccccc2)c2ccccc2)CC1`: “inactive”; for `CCOC(=O)Nc1ccc2c(c1)N(C(=O)CCCl)c1ccccc1[S@]2=O`: “inactive”. Regarding `CCOc1ccc(C(=O)Nc2ccc3nc4c(c(Nc5ccccc5OC)c3c2)CCCC4)cc1`, the Potency was 17.8 µM (active). As to `CCc1nn(CC(=O)Nc2cc(C)cc(C)c2)c(=O)c2cc3sccc3n12`, the Potency entry was “inactive”.

For `Cc1c(Cl)cccc1NC(=O)C1CCCN(c2ncnc3onc(C)c23)C1` (stereo not drawn), the Potency entry was “inactive”. Turning to `Cc1ccc(CN(C(=O)c2ccccc2[N+](=O)[O-])c2ccccn2)cc1`, the Potency entry is “inactive”. Turning to `O=C(CN1CCN(S(=O)(=O)c2cc(Cl)ccc2Cl)CC1)c1ccc(O)c(O)c1`, the Potency is 44.7 µM (active). For `CCOc1ccc(-c2nonc2NC(=O)c2oc3ccc(C)cc3c2C)cc1OCC`, the Potency entry was “inactive”. As for `COc1ccccc1CNC(=O)c1ccc(CS(=O)(=O)c2ccccc2)o1`, the Potency result was “inactive”. As to `COc1ccc(Cn2c(=O)n(-c3ccccc3C)c(=O)c3c4c(sc32)CN(C(C)=O)CC4)cc1`, the Potency entry was “inactive”.

In the case of `CC(=O)Nc1ccc(NC(=O)CCCc2nc(-c3ccc(C(C)(C)C)cc3)no2)cc1`, the Potency result is “inactive”. For `O=S(=O)(Cc1cc(Cl)nc(-c2cccnc2)n1)c1ccccc1`, the Potency result was “inactive”. The same measure for `CCN(CC)C(=O)CSc1nc2cc3c(cc2c(=O)n1CCCC(=O)NCc1ccc2c(c1)OCO2)OCO3`: “inactive”; for `COc1ccc(-c2nc(Cn3c(=O)cc(C)c4c(C)nn(-c5ccccc5)c43)c(C)o2)cc1OC`: “inactive”; for `Cc1cccc(C)c1OCC(=O)NC(Cc1c[nH]c2ccccc12)C(=O)O` (stereo not drawn): “inactive”. The same measure for `Cc1nn(CC(=O)N/N=C/c2ccc(F)cc2)c(C)c1[N+](=O)[O-]`: “inactive”. In the case of `Cc1c(NS(=O)(=O)c2ccc(NC3CCCC3)c([N+](=O)[O-])c2)c(=O)n(-c2ccccc2)n1C`, the Potency result was “inactive”. Turning to `CCOC(=O)c1c(NC(=O)COc2cc(C)ccc2C(C)C)sc(C)c1C`, the Potency result is “inactive”. For the compound `CC(C)c1ccc(C2C(C(=O)c3ccco3)=C(O)C(=O)N2CC2CCCO2)cc1` (stereo not drawn), the Potency result is “inactive”. For the compound `CCOC(=O)Cn1c(=O)n(C2CCCCC2)c2nc(-c3cccc(OC)c3)nc(C(N)=O)c21`, the Potency entry is “inactive”. `CCCC(=O)C1=C(N(C)c2ccccc2)CC(C)(C)C(C(=O)OC)C1=O` (stereo not drawn): the Potency entry is “inactive”. Regarding `COc1ccc(S(=O)(=O)c2c(Nc3ccc(C)cc3)sc(C(=O)c3ccc(C)cc3)c2N)cc1`, the Potency result is “inactive”.

As for `Fc1ccc(CN2CCc3nc(Nc4ccccc4)ncc3C2)cc1F`, the Potency entry was “inactive”. For the compound `CCc1nnc(NS(=O)(=O)c2ccc(NC(=S)NC(=O)/C=C/c3cccs3)cc2)s1`, the Potency was 50.1 µM (active).

For `COc1ccc(/C=C(/CC(=O)Nc2ccc(C)cc2)c2nc3ccccc3s2)cc1`, the Potency result was “inactive”. With `COc1ccc2c(Sc3ccc(C)cc3)c(C(=O)NC(C)c3ccccc3)[nH]c2c1` (stereo not drawn), the Potency result was “inactive”. Next, `Cc1cc(C)c(NC(=O)CN2C(=O)c3cccnc3Oc3ccc(Cl)cc32)c(C)c1`: “inactive”; `Cc1ccc(N(CC(=O)NCc2ccc(Cl)cc2)S(=O)(=O)N(C)C)cc1`: “inactive”; `COc1ccc(C(=O)Nc2ccccc2C(=O)N2CCN(c3ccccc3)CC2)cc1`: “inactive”.

Consider `CCOc1cccc(-c2nn3c(-c4ccccn4)nnc3s2)c1`, for which the Potency was 50.1 µM (active). With `CC(=O)c1ccc(NC(=O)c2nc(-c3ccc(C)cc3)n3c2CCCCC3)cc1`, the Potency result was “inactive”. Next, `N#C/C(=C\C1=C(N2CCOCC2)C(=C\c2ccccc2)/CC1)C(=O)Nc1ccccc1F`: 2 µM (active). As to `Cc1cc([N+](=O)[O-])ccc1NC1CCCC1`, the Potency result was “inactive”. For `O=C(CSc1nc(=O)n(Cc2cccnc2)c2c1CCC2)Nc1ccc(F)cc1F`, the Potency result is “inactive”. Next, `CCCn1c2ccccc2c2cnn(CC(=O)N3CCCC(C(=O)OCC)C3)c(=O)c21` (stereo not drawn): “inactive”; `O=C(O)c1ccc(N/N=C/c2cn(-c3ccccc3)nc2-c2cccs2)cc1`: 79.4 µM (active); `CC(C)Oc1ccc(NC(=O)c2cc3ccccc3o2)cc1`: “inactive”. For `Cc1ccc(NC(=O)c2ccc(CN3CC(=O)N4CCCCC4C3=O)cc2)c(Cl)c1` (stereo not drawn), the Potency result was “inactive”. As to `O=C1NN(c2ccccc2)C(=O)/C1=C/c1ccc(-c2cccc(C(=O)O)c2)o1`, the Potency is 44.7 µM (active).

For the compound `Cc1ccc(-c2noc(CSc3nnc(-c4ccc(Cl)cc4)n3C)n2)cc1`, the Potency entry was “inactive”. Take `C/C=C/c1ccc(OCCCCN2CCC(C)CC2)c(OC)c1`: the Potency is 35.5 µM (active). Next, `COc1cc(NC(=O)CCn2nc(C)cc2C)cc(OC)c1OC`: “inactive”; `O=C(CSc1nnc(-c2ccncc2)n1-c1ccccc1)Nc1ccc(Cl)c(Cl)c1`: “inactive”; `CCCNC(=O)c1ccc2c(c1)ncn2-c1ccc(C)cc1C`: “inactive”. `Cc1ccc2nc(-c3ccc(Br)cc3)cn2c1`: the Potency entry was “inactive”. Turning to `CC1CC(C)(C)NC(=S)N1CCC(=O)N1CCN(Cc2ccccc2)CC1` (stereo not drawn), the Potency entry was “inactive”.

With `CCOc1ccc(CCNC(=O)CN(c2ccc(C)cc2)S(=O)(=O)N(C)C)cc1OCC`, the Potency result was “inactive”. `COc1ccc(CCNC(=O)c2cc3cccc4c3n2CC(C)S4)c(OC)c1OC` (stereo not drawn): the Potency result is “inactive”. For `Cc1ccc(-n2ncc3c(NCCCn4ccnc4)ncnc32)cc1Cl`, the Potency is 44.7 µM (active). Take `Cc1oc2ncnc(N3CCCCC3)c2c1C(=O)N1CCN(c2cccc(Cl)c2)CC1`: the Potency entry is “inactive”.

Take `Fc1ccccc1OCCCCn1cncn1`: the Potency entry is “inactive”. Next, `O=C(CN1CCN(S(=O)(=O)/C=C/c2ccccc2)CC1)NC(=O)NCc1ccco1`: 50.1 µM (active); `CC(C)(C)NC(=O)COC(=O)c1cc(Cl)ccc1[N+](=O)[O-]`: “inactive”; `COc1ccc(C)cc1NC(=O)COCc1cc(-c2cccs2)on1`: “inactive”.

In the case of `Cc1cc(C=O)c(C)n1-c1ccc(NC2CCCCC2)c([N+](=O)[O-])c1`, the Potency was 10 µM (active). Next, `CCCOc1ccc(NC(=O)CC2C(=O)N(c3ccccc3)C(=O)N2Cc2ccco2)cc1` (stereo not drawn): “inactive”. Next, `COc1ccc(CNc2nc(-c3ccc(Cl)cc3)cc(C(F)(F)F)n2)cc1`: “inactive”; `COc1ccc(-c2cc(C(F)(F)F)nc(SCC(=O)N(C)Cc3ccccc3)n2)cc1OC`: “inactive”; `Cc1ccc(-c2nn3c(=O)cc(CN4CCN(S(=O)(=O)c5ccc(Cl)cc5)CC4)nc3s2)cc1`: “inactive”.

With `c1ccc(CN2CCC(N=C3NN=C(c4ccc5c(c4)OCCO5)CS3)CC2)cc1`, the Potency was 39.8 µM (active). Take `Cc1cc(C)c(NC(=O)CCc2c(C)nc3c(c(C)nn3C(C)(C)C)c2C)c(C)c1`: the Potency entry is “inactive”. Regarding `O=C(CSc1nccn1Cc1ccc(F)cc1)NCc1ccccc1`, the Potency entry is “inactive”. Take `Oc1cccc(/C=N/Nc2ccc(Cl)nn2)c1O`: the Potency is 8.91 µM (active). In the case of `Cc1ccc(NS(=O)(=O)c2ccc(N/N=C/c3ccccc3OCC(=O)O)c([N+](=O)[O-])c2)c(C)c1`, the Potency is 7.94 µM (active). Take `O=C(CC1N=C2c3ccccc3N=C(SCc3cccc(Cl)c3)N2C1=O)NCc1ccc2c(c1)OCO2` (stereo not drawn): the Potency result is “inactive”. `COc1ccc(NC(=S)NCCN2CCC(C)CC2)cc1`: the Potency entry was “inactive”. The same measure for `CC(=O)n1c(C=Nc2ccccc2)c(O)c2ccccc21`: “inactive”. Consider `COc1ccccc1-c1nnc(NC(=O)c2cccc(N3C(=O)CCC3=O)c2)o1`, for which the Potency is 25.1 µM (active).

In the case of `CCC(CC)C(=O)N1CCN(c2cccc(C)c2C)CC1`, the Potency entry is “inactive”. As to `Cc1oc(-c2ccccc2F)nc1CS(=O)CC(=O)NCCN1CCCCC1C` (stereo not drawn), the Potency entry was “inactive”. As for `O=C(NCCCN1CCOCC1)c1cc2c(s1)CCC2`, the Potency result is “inactive”. Take `O=C1CSC(=S)N1/N=C/c1ccc(O)c([N+](=O)[O-])c1`: the Potency was 50.1 µM (active). `Brc1ccccc1C1Nc2cccc3cccc(c23)N1`: the Potency was 44.7 µM (active). As to `COC(=O)CCNc1ccc2c(c1)OCCO2`, the Potency entry was “inactive”.

As to `O=C(COc1ccc(Cl)cc1)Nc1ccc2c(c1)OCO2`, the Potency result is “inactive”. As to `COC(=O)c1ccccc1NC(=O)C(Cc1ccccc1)N1Cc2ccccc2C1=O` (stereo not drawn), the Potency entry is “inactive”. As for `CS(=O)(=O)N(CC(=O)N1CCN(Cc2ccccc2)CC1)c1ccc2c(c1)OCCO2`, the Potency result is “inactive”. Take `Cc1nnc(N/N=C/c2ccccn2)[nH]c1=O`: the Potency was 39.8 µM (active). On to `COc1ccc(CCNC(=O)Cn2c(=O)cc(C(F)(F)F)c3c(C)nn(C)c32)c(OC)c1`, for which the Potency entry was “inactive”. Regarding `CCS(=O)(=O)N1CCc2cc(C(=O)NCc3ccc(C)cc3)ccc21`, the Potency entry was “inactive”. With `Cc1noc2ncnc(NCc3ccccc3Cl)c12`, the Potency entry was “inactive”. `COc1ccc(C(=O)N(Cc2ccc(N(C)C)cc2)C2CCS(=O)(=O)C2)cc1` (stereo not drawn): the Potency result is “inactive”. In the case of `CCOc1ccc(S(=O)(=O)N2CCCCCC2)c2ccccc12`, the Potency result is “inactive”. As for `Cc1csc2nc(COC(=O)c3ccc(NC(=O)COc4ccccc4F)cc3)cc(=O)n12`, the Potency result was “inactive”. As to `Brc1ccccc1C1N=C(c2ccccc2)NO1` (stereo not drawn), the Potency entry is “inactive”. For `Cc1ccc(CCNC(=O)Cn2c(-c3cccs3)cc3cc(F)ccc32)cc1`, the Potency result was “inactive”. With `Cn1cc(Cl)c(C(=O)NNC(=S)Nc2cccc(Cl)c2)n1`, the Potency result is “inactive”. Next, `Cc1cccc(NC(=S)NCCN(C2CCCCC2)C2CCCC2)c1`: “inactive”.

Regarding `CCCN1CN=C(NS(=O)(=O)c2ccc(NC(C)=O)cc2)NC1`, the Potency result is “inactive”. `CCCCCn1c(CCCNC(=O)c2ccccc2OC)nc2ccccc21`: the Potency entry was “inactive”. The same measure for `CCOc1cccc2sc(N3CCN(C(=O)C4CC4)CC3)nc12`: “inactive”; for `CCCCOc1ccc(CNC(=O)c2ccc3c(c2)N(C)C(=O)C2CCCCN32)cc1` (stereo not drawn): “inactive”. `CC(=O)c1cc(C#N)c(SCC(=O)C(C)(C)C)nc1C`: the Potency result is “inactive”. Consider `Cn1c(SCC(=O)N2CCCc3ccccc32)ncc(C(=O)Nc2ccc(F)cc2)c1=O`, for which the Potency entry was “inactive”. In the case of `COc1ccc(S(=O)(=O)NCC(c2ccc(C)cc2)N2CCN(C)CC2)cc1OC` (stereo not drawn), the Potency entry is “inactive”.

Consider `O=C(c1cc(C(=O)N2CCN(c3ccc(F)cc3)CC2)cc([N+](=O)[O-])c1)N1CCN(c2ccc(F)cc2)CC1`, for which the Potency result is “inactive”. `CC1=Nc2cc(C(=O)NCc3ccc(C)cc3)ccc2Sc2ccc(Cl)cc21`: the Potency result is “inactive”. The same measure for `Cc1cc(C(=O)COC(=O)CNC(=O)c2ccc(F)cc2)c(C)n1Cc1ccco1`: 50.1 µM (active).
